# In PubChem BioAssay AID1445 (SRMLSC, 2008):
# The campaign covered roughly 220,000 compounds. About 910 (0.41%) were called active.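 Rule for the calls: active = primary inhibition above the hit cutoff, then over 50% inhibition at one or more dose response concentrations (cut at about 23% in these data, passing the limit was not always enough); inconclusive = conflicting primary data, or primary hits not chosen for dose response; inactive = low primary inhibition, or under 50% at every dose.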 For the sample, actives were picked, then their nearest neighbours and some compounds at random. Measured potencies and affinities stand elsewhere.
# Target: Aminopeptidase N (Plasmodium falciparum (isolate 3D7)) (UniProt O96935)
# Assay: malaria alanyl aminopeptidase activity blockers – biochemical, fluorogenic H-Leu-NHMec substrate, 1536-well (AID 1445);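 note: plate controls were DMSO full reaction for no effect and no enzyme background for full effect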
# Settings: recombinant M1AAP, H-Leu-NHMec fluorogenic kinetic assay; at 30 µM, stronger effect = higher value unless noted
# Chain of Aminopeptidase N (Plasmodium falciparum (isolate 3D7)) (O96935 whole entry, looked up): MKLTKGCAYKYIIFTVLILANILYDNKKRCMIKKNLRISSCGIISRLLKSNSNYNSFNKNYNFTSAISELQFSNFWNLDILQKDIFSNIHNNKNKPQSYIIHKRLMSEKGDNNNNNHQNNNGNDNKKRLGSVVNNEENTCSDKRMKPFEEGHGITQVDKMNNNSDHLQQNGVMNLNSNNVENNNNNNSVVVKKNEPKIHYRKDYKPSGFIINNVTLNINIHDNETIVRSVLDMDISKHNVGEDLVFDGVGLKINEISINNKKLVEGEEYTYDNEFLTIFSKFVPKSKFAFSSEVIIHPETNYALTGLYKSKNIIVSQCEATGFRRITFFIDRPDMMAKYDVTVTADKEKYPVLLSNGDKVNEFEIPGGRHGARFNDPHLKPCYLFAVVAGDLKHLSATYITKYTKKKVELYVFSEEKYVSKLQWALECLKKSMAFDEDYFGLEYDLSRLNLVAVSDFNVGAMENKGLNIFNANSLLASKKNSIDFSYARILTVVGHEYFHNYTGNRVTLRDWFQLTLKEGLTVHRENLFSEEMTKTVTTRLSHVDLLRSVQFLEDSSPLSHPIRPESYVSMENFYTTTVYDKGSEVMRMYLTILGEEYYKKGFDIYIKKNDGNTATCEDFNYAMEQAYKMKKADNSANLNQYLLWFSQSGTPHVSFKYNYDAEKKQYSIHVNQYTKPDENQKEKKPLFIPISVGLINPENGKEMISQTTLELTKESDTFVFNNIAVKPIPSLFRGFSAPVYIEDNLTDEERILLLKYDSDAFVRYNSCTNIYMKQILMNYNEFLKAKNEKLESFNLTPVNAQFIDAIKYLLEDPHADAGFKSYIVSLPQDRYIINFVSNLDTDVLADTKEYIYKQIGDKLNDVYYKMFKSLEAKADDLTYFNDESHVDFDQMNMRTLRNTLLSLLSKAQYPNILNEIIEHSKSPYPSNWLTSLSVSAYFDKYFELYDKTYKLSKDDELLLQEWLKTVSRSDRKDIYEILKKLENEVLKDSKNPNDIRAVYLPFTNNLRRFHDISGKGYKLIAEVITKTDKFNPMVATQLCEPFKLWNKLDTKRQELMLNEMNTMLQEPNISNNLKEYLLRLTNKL
row,Compound,inhibition
1,Cc1ccc(CN2C(=O)N/C(=C\c3cccn3-c3cccc(C(=O)O)c3)C2=O)cc1,11.9% (inactive)
2,CC1=CSC2=NC(=O)/C(=C/c3cccc(OC(=O)c4ccco4)c3)C(=N)N12,8.4% (inactive)
3,O=C(COC(=O)CCc1ccc(S(=O)(=O)N2CCOCC2)cc1)NCc1ccccc1Cl,-2.82% (inactive)
4,Cc1[nH]n(-c2ccccc2)c(=O)c1-c1ccc(Cl)cc1,17.9% (inactive)
5,Cc1c(N/C=C/C(=O)c2ccc(Cl)cc2)c(=O)n(-c2ccccc2)n1C,4.02% (inactive)
6,COc1cccc(C2=NOC(C(=O)NCCCn3ccnc3)C2)c1 (stereo not given),2.65% (inactive)
7,COc1ccc2cc1Oc1ccc(cc1)C[C@H]1c3cc(c(OC)cc3CCN1C)Oc1c(OC)c(OC)cc3c1[C@H](C2)N(C)CC3,0.59% (inactive)
8,CCOC(=O)CSCC(=O)Nc1nnc(-c2cccc([N+](=O)[O-])c2)s1,2.17% (inactive)
9,COc1ccc(-c2cn(-c3cccc(C)c3)c(=O)[nH]2)cc1OC,0.73% (inactive)
10,Cc1ccc(Cn2c(O)c(N=O)c3ccccc32)cc1,4.37% (inactive)
11,Clc1ccc(N2N=C(c3cccs3)CC2c2ccco2)cc1 (stereo not given),4.39% (inactive)
12,COC(=O)c1ccc(NC(=O)C2CC2)o1,-0.61% (inactive)
13,Cc1ccc(CCNC(=O)c2cc(C)nn2-c2ccccc2)cc1,0.72% (inactive)
14,COc1ccc(C(=O)N2CCC(n3c(C)nc4cc(F)ccc43)CC2)cc1,-1.13% (inactive)
15,O=C(NC1CCCC1)C1CCC(=O)N1C1CCCC1 (stereo not given),6.41% (inactive)
16,COc1ccccc1NS(=O)(=O)c1ccc(Cl)c(NC(=O)CN2C(=O)c3ccccc3C2=O)c1,11.8% (inactive)
17,C/C(=N\NC(=O)COc1cccc(Cl)c1)c1ccc2c(c1)OCCO2,3.02% (inactive)
18,CCCC1=[N+](CC(C)=O)CCn2c(C)ccc21,6.47% (inactive)
19,CC(c1cccs1)N(Cc1ccco1)C(=S)Nc1ccc(F)c(Cl)c1 (stereo not given),4.95% (inactive)
20,Cc1ccccc1Cn1c(Cc2ccccc2)nc2ccccc21,-1.18% (inactive)
21,CCc1cc2ccccc2nc1SCC(=O)Nc1cc(OC)c(OC)cc1C(=O)O,6.44% (inactive)
22,Cc1cccc2cc(CN(Cc3cccs3)S(=O)(=O)c3ccc4c(c3)OCCO4)c(=O)[nH]c12,4.88% (inactive)
23,COc1cccc(OC)c1NC(=O)CN1CCC(NC(=O)c2cccc(F)c2)CC1,20.7% (inactive)
24,Brc1ccc(C2Nc3cccc4cccc(c34)N2)s1,1.05% (inactive)

row,Compound,inhibition
1,COc1ccc(C(=O)Nc2nc3nc(-c4ccccc4)cc(=O)n3[nH]2)cc1,10.9% (inactive)
2,CCOC(=O)c1coc(CNC(=O)c2c(C)oc3c2CCCC3)c1,4.14% (inactive)
3,Cc1ccc(-n2c(P(C)(=O)O)nc3ccccc32)cc1,-0.56% (inactive)
4,COCCn1c(=NC(C)=O)sc2cc([N+](=O)[O-])ccc21,1.15% (inactive)
5,Cc1nnc(SCC(=O)Nc2sc3c(c2C(N)=O)CCCC3)[nH]c1=O,11.5% (inactive)
6,CC(C)(O)C(=O)N=Nc1c(O)[nH]c2ccccc12,1.86% (inactive)
7,COc1ccc(-c2cc(=Nc3c(C)n(C)n(-c4ccccc4)c3=O)c3ccccc3o2)cc1,10.6% (inactive)
8,CCCN1C(=O)/C(=C/c2c(NCCCOCC)nc3c(C)cccn3c2=O)SC1=S,-3.51% (inactive)
9,CC(=O)NC(Cc1c[nH]c2ccccc12)C(=O)N/N=C/c1ccccc1 (stereo not given),2.78% (inactive)
10,Cc1ccc(NC(=O)Cn2c(/C=C/c3ccccc3)nc3ccccc32)cc1C,7.46% (inactive)
11,COc1ccccc1NS(=O)(=O)c1ccc(N/N=C/c2ccccc2OCC(=O)O)c([N+](=O)[O-])c1,13.1% (inactive)
12,Cc1cccc(NC(=S)NCCc2ccc3c(c2)OCCO3)c1C,0.53% (inactive)
13,CC(=O)Nc1ccccc1-c1nc2ccc(C(=O)N3CCN(c4ccccc4)CC3)cc2[nH]c1=O,28% (active)
14,Cc1cccc(N2C(=O)CCC2=O)n1,-1.56% (inactive)
15,Cc1ccc(-c2cc(N)n(Cc3ccc(Cl)cc3)n2)cc1,12.9% (inactive)
16,Cc1cccc(C)c1OCc1nc2ccccc2c(=O)n1/N=C/c1c[nH]c2ccccc12,5.57% (inactive)
17,O=C(N/N=C/c1ccc(Sc2ccccn2)o1)c1cc2ccccc2cc1O,33% (inactive)
18,Cc1noc(NS(=O)(=O)c2ccc(NC(=O)c3ccc(OC(C)C)cc3)cc2)c1C,4.64% (inactive)
19,COc1cccc(/C=N/Nc2ncnc3scc(-c4ccccc4)c23)c1O,2.95% (inactive)
20,O=C(O)CCC(=O)N1N=C(c2ccc(Br)cc2)CC1c1cccs1 (stereo not given),7.55% (inactive)
21,Cc1c(N=Cc2nc3ccccc3[nH]2)c(=O)n(-c2ccccc2)n1C,17.4% (inactive)
22,CCOc1ccccc1N(CC(=O)Nc1ccccc1C(=O)NCc1ccco1)S(C)(=O)=O,21% (inactive)
23,CCC1=NN2C(=N)/C(=C\c3cccn3-c3cccc(Cl)c3)C(=O)N=C2S1,7.8% (inactive)
24,O=c1nc(N2CCCC2)nc(Nc2ccccc2)[nH]1,9.86% (inactive)

row,Compound,inhibition
1,CCOc1ccc(N(C(=O)c2ccccc2Cl)C2=NC(C)(C)CS2)cc1,5.11% (inactive)
2,CC(C)CC1=NN2C(=N)/C(=C\c3coc4ccccc4c3=O)C(=O)N=C2S1,58% (inactive)
3,Cc1ccc(S(=O)(=O)N(Cc2cc3cc4c(cc3[nH]c2=O)OCCO4)CC2CCCO2)cc1 (stereo not given),8.8% (inactive)
4,O=C(Nc1ccc2c(c1)OCO2)C1CCCN(S(=O)(=O)c2cccs2)C1 (stereo not given),13.9% (inactive)
5,O=C(Cc1cccs1)NCc1ccccc1,3.77% (inactive)
6,COc1ccccc1C(=O)N1CCN(Cc2cn[nH]c2-c2ccc(F)cc2F)CC1,3.76% (inactive)
7,Cc1ccc(C(C(=O)NC2CCCC2)N(Cc2cccs2)C(=O)c2csnn2)o1 (stereo not given),7.36% (inactive)
8,Cc1c(N2C(=O)C(=O)/C(=C(/O)c3ccccc3)C2c2ccc(F)cc2)c(=O)n(-c2ccccc2)n1C (stereo not given),5.61% (inactive)
9,C=CCc1c(O)c(CC)cc2c(C)cc(=O)oc12,10.9% (inactive)
10,COc1ccc(OC)c(NC(=S)NCc2cccnc2)c1,4.71% (inactive)
11,O=C(/C=C/c1ccc(-c2ccccc2)o1)c1ccccc1,4.34% (inactive)
12,O=C(c1ccc2c(c1)OCO2)C1CCCN(C2CCN(CCc3ccccc3)CC2)C1 (stereo not given),6.4% (inactive)
13,O=c1[nH]c(SCc2ccccc2Cl)nc2c1CCCC2,-3.65% (inactive)
14,COc1cccc(NC(=S)N(CCc2ccc(OC)c(OC)c2)Cc2ccccn2)c1,4.47% (inactive)
15,O=C(CCCCl)OCc1cn(-c2ccc(Cl)cc2)nn1,8.74% (inactive)
16,COc1cccc(-n2c(C)cc(/C=C3/C(=N)N4C(=NC3=O)SN=C4S(C)(=O)=O)c2C)c1,16.2% (inactive)
17,COc1ccccc1NC(=O)Cc1noc(CSc2nnc(C)n2C)n1,-2.44% (inactive)
18,NC(=O)CSc1nnc(-c2cccnc2)n1Cc1ccccc1,-0.97% (inactive)
19,CC(C)(C)C(=O)Nc1ccc(S(=O)(=O)Nc2ccccn2)cc1,4.68% (inactive)
20,O=C(NCc1ccccc1)C(c1ccc(F)cc1)N(Cc1ccc2c(c1)OCO2)C(=O)Cn1nnc(-c2cccs2)n1 (stereo not given),1.31% (inactive)
21,CC1(C)CC(=O)C(C=NCCc2ccc(S(N)(=O)=O)cc2)=C(O)C1,12% (inactive)
22,Cc1cccc2cc(C(c3nnnn3CC3CCCO3)N3CCc4ccccc4C3)c(=O)[nH]c12 (stereo not given),12.2% (inactive)
23,O=C(NCc1ccco1)c1ccc(Br)c(S(=O)(=O)N2CCCCC2)c1,3.95% (inactive)
24,CCOc1c(Br)cc(C(N)=O)cc1OC,2.69% (inactive)

row,Compound,inhibition
1,CCOc1ccccc1NC(=O)/C(C#N)=C/c1c(C)nn(-c2ccccc2)c1Cl,4.31% (inactive)
2,Cc1ccc(S(=O)(=O)N(C)Cc2ccc(C(=O)N/N=C/c3ccc(OC(F)F)cc3)cc2)cc1,-2.98% (inactive)
3,Cc1cccc(Nc2c(-c3ccc(N4CCOCC4)cc3)nc3ncccn23)c1,1.09% (inactive)
4,O=[N+]([O-])c1cc2c(cc1/C=N/NS(=O)(=O)c1ccc(Br)cc1)OCO2,3.45% (inactive)
5,Cc1cc(C)n(-c2nc3ccccc3nc2N2CCCC2)n1,7.98% (inactive)
6,CC(=O)Nc1ccccc1C(=O)C(=O)Nc1cccc(C(=O)NCc2ccc(C)cc2)c1,2.5% (inactive)
7,O=C(COc1ccc(Br)cc1)N1CCOCC1,-2.69% (inactive)
8,CCn1ccnc1CN(C)Cc1nc(-c2cccc(Cl)c2)no1,-7.75% (inactive)
9,COC(=O)C1=C(C)N(C)C(=S)NC1c1ccc(OC)cc1OC (stereo not given),3.74% (inactive)
10,Cc1cccc(OCC(=O)Nc2cccc(-c3nnc(-c4ccccc4)o3)c2)c1C,24% (active)
11,CCCS(=O)(=O)NCc1ccc2c(c1)cc(C)n2C,7.58% (inactive)
12,CCC(C)[C@H](NC(=O)NC1CC1)C(=O)O (stereo not given in full),5.68% (inactive)
13,Cc1ccc(C(=O)N/N=C\c2ccc(-c3ccc(Cl)cc3)o2)cn1,8.72% (inactive)
14,CC(=O)Nc1cccc(NC(=O)C2CCCN2C(=O)Nc2ccccc2C)c1 (stereo not given),-3.25% (inactive)
15,CC12CCC(=O)N1c1ccccc1C(=O)N2c1ccccc1 (stereo not given),5.47% (inactive)
16,CCCn1c(=N)c(C(=O)NCC2CCCO2)cc2c(=O)n3cccc(C)c3nc21 (stereo not given),7.23% (inactive)
17,O=C(NCCOc1ccccc1F)c1cc(F)c(F)cc1Cl,3.2% (inactive)
18,COc1ccc(OC)c(/C=C2\SC(=S)N(Cc3cccnc3)C2=O)c1,-5.9% (inactive)
19,Cc1cccc(NC(=O)CN2C(=O)COc3ccc(Cl)cc32)c1C,0.78% (inactive)
20,COc1cc(/C=N/NC(=O)C2c3ccccc3Oc3ccccc32)ccc1O,3.49% (inactive)
21,CCc1ccc2nc(N=C(N)N)nc(C)c2c1,5.85% (inactive)
22,Cc1ccc(C(C(=O)NC2CCCCC2)N(C(=O)c2csnn2)C2CC2)o1 (stereo not given),9.01% (inactive)
23,Cc1ccc(C2=NNC(=O)C(c3c[nH]c4ccccc34)C2)cc1 (stereo not given),1.55% (inactive)
